PostGolgi ctrl: growth inhibition of yeast control strain, primary screen, counter-screen for post-Golgi transport modulator project | efflux-deficient yeast background strain, growth absorbance A615, 16 h | inhibition, % at 10 µM | actives 5% (n = 98,000) | AID 738, 2007
CYP2C19 inh: blockers of cytochrome P450 2C19 activity – biochemical, luminescence, ADME assay, primary screen | CYP2C19 Supersomes, luciferin-H EGE luminescence, 30 min | inhibition, % at 5 µM | actives 21% (n = 96,000);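 active = CYP2C19 inhibition above a set limit at 5 µM in the primary screen, cut at about 50% in these data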;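 note: plate controls were negative control wells for no effect and 2.5 mM tranylcypromine positive control for full effect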
CYP2C9 inh: blockers of cytochrome P450 2C9 activity – biochemical, luminescence, ADME assay, primary screen. P11712. CYP2C9 Supersomes, luciferin-H conversion. inhibition, % at 5 µM. actives 20% (n = 96,000);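 active = blocking of liver enzyme CYP2C9 beyond about 50% at 5 µM, limit read from the data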
Target sequence (P11712 whole entry, looked up): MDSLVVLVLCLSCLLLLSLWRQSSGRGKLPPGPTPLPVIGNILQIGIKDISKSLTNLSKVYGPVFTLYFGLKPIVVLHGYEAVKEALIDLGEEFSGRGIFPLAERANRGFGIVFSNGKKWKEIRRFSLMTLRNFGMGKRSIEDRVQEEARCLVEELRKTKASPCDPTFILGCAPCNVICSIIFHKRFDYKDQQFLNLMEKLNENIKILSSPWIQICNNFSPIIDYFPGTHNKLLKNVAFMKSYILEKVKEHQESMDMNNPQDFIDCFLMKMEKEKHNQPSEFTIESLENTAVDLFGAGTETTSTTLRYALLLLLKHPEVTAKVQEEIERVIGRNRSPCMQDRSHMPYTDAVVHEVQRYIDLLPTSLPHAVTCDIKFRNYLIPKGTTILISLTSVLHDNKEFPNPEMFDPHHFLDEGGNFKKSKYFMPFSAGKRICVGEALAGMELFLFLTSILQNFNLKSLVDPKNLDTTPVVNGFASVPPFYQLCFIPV
PostGolgi yeast: phenotypic screen on post-Golgi transport, primary screen. post-Golgi transport phenotypic cell assay. actives 0.9% (n = 98,000). AID 739, 2007. inhibition, % at 10 µM;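 note: yeast cells grown in 1536-well plates; yeast grown about 18 h at 30C before absorbance read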
CYP2C9 act: human CYP2C9 activators, primary screen, biochemical, luminescence; AID 1024, 2008; actives 1.4% (n = 96,000); Cytochrome P450 2C9 (Homo sapiens), P11712; activation factor at 5 µM; recombinant CYP2C9, luciferin-H conversion; active compounds read high; factor 1 = untreated enzyme, 0 = blocked;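 active = activation factor of 2 or more for CYP2C9 at a 5 µM dose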;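 note: 0 = sulfaphenazole-blocked wells and 1 = vehicle-only wells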
CYP2C19 act: human CYP2C19 activators, primary screen, biochemical, luminescence | Cytochrome P450 2C19 (Homo sapiens), P33261 | recombinant CYP2C19, luciferin-H EGE luminescence; active compounds read high; 0 = fully inhibited enzyme, 1 = untreated enzyme | activation factor at 5 µM | 96,000 tested, under 10 active | AID 1025, 2008;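 active = activation factor of at least 2 at 5 µM in the primary screen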;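 note: 0 = wells with 2.5 mM tranylcypromine and 1 = vehicle-only wells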
Starred values were filed as active, the others as inactive. A selection: hits, their analogues and other compounds. The true share with any hit is near 32%. Cut-off read from the data, not from the text of the source, unless noted: active = inhibition above about 30%; inactive = the rest.

How did CC(OC(=O)c1cccs1)C(=O)NCc1cccs1 (stereo not given) do in these assays?
PostGolgi ctrl: 8.4; CYP2C19 inh: 95.2*; CYP2C9 inh: 62.0*; PostGolgi yeast: -4.8; CYP2C9 act: 0.4; CYP2C19 act: 0

How did C=CCNC(=O)C1CC(=O)N(c2ccc(OCC(=O)Nc3ccc(OC)cc3)cc2)C1 (stereo not given) do in these assays?
PostGolgi ctrl: 17.3; CYP2C19 inh: -16.2; CYP2C9 inh: 7.0; PostGolgi yeast: 13.0; CYP2C9 act: 0.9; CYP2C19 act: 1.2

How did COc1ccc(C2CC(c3cccs3)=NN2C(=O)CSC2=NN3CCCC(=O)N=C3S2)cc1 (stereo not given) do in these assays?
PostGolgi ctrl: 19.5; CYP2C19 inh: 3.4; CYP2C9 inh: 25.1; PostGolgi yeast: -1.1; CYP2C9 act: 0.7; CYP2C19 act: 1

What do the screens show for `CS(=O)(=O)N(Cc1ccccc1)c1ccc(C(=O)Nc2ccc3c(c2)OCO3)cc1`?
PostGolgi ctrl: 1.6; CYP2C19 inh: -1.3; CYP2C9 inh: 6.1; PostGolgi yeast: -9.2; CYP2C9 act: 0.9; CYP2C19 act: 1

How did COCCn1c(COc2ccc(OC)cc2)nc2ccccc21 do in these assays?
PostGolgi ctrl: -0.3; CYP2C19 inh: 92.0*; CYP2C9 inh: 35.0; PostGolgi yeast: 2.1; CYP2C9 act: 0.7; CYP2C19 act: 0.1

How did Cc1ccc(C2CC(c3cccs3)=NN2C(=O)c2ccc(Br)o2)cc1 (stereo not given) do in these assays?
PostGolgi ctrl: 83.2*; CYP2C19 inh: 30.2; CYP2C9 inh: 42.6; PostGolgi yeast: 93.0*; CYP2C9 act: 0.6; CYP2C19 act: 0.7

How did COc1ccccc1NC(=S)NCc1ccco1 do in these assays?
PostGolgi ctrl: 6.7; CYP2C19 inh: 63.7*; CYP2C9 inh: -34.1; PostGolgi yeast: -3.4; CYP2C9 act: 1.3; CYP2C19 act: 0.4

How did CCC(C)n1cnc2c(c1=O)c1nc3ccccc3nc1n2Cc1ccc(OC)cc1 (stereo not given) do in these assays?
PostGolgi ctrl: 36.0*; CYP2C19 inh: 30.0; CYP2C9 inh: 47.6; PostGolgi yeast: -4.6; CYP2C9 act: 0.5; CYP2C19 act: 0.7

How did Cc1ccc(-n2nc(C(=O)O)cc2-c2ccccc2)cc1 do in these assays?
PostGolgi ctrl: 0.1; CYP2C19 inh: 22.4; CYP2C9 inh: 12.5; PostGolgi yeast: -0.2; CYP2C9 act: 0.9; CYP2C19 act: 0.8

What do the screens show for `COC(=O)c1ccc(C2NC(=S)N(c3ccccc3)C(C)=C2C(=O)Nc2ccccc2OC)cc1` (stereo not given)?
PostGolgi ctrl: 7.1; CYP2C19 inh: 79.5*; CYP2C9 inh: 80.7*; PostGolgi yeast: 1.3; CYP2C9 act: 0.2; CYP2C19 act: 0.2

What do the screens show for `COc1cc(-c2nnn(CC#N)n2)ccc1OCc1ccccc1`?
PostGolgi ctrl: 8.3; CYP2C19 inh: 96.4*; CYP2C9 inh: 76.5*; PostGolgi yeast: 3.8; CYP2C9 act: 0.2; CYP2C19 act: 0

Results for c1ccc2c(c1)oc1c(NCCCn3ccnc3)ncnc12 ?
PostGolgi ctrl: 3.5; CYP2C19 inh: 80.0*; CYP2C9 inh: 91.7*; PostGolgi yeast: 0.6; CYP2C9 act: 0.1; CYP2C19 act: 0.2

Results for CCOC(=O)Cn1c(-c2nonc2NC(=O)c2ccccc2F)nc2ccccc21 ?
PostGolgi ctrl: 14.2; CYP2C19 inh: 49.6; CYP2C9 inh: 92.3*; PostGolgi yeast: -0.2; CYP2C9 act: 0.1; CYP2C19 act: 0.5

Results for Cc1c(C(=O)N(C)C)sc(NC(=O)c2cc([N+](=O)[O-])cc([N+](=O)[O-])c2)c1C#N ?
PostGolgi ctrl: 6.0; CYP2C19 inh: 0.1; CYP2C9 inh: 47.3; PostGolgi yeast: -8.2; CYP2C9 act: 0.5; CYP2C19 act: 1

Results for CCCCOc1[nH]c2nc(-c3ccco3)n(Cc3ccco3)c(=N)c2c1C#N ?
PostGolgi ctrl: 16.9; CYP2C19 inh: 61.0*; CYP2C9 inh: 81.0*; PostGolgi yeast: 7.4; CYP2C9 act: 0.2; CYP2C19 act: 0.4

What do the screens show for `CCOC(=O)c1c(NC(=O)c2cccs2)sc(C)c1CC`?
PostGolgi ctrl: 4.5; CYP2C19 inh: 44.1; CYP2C9 inh: 4.2; PostGolgi yeast: 18.9; CYP2C9 act: 1; CYP2C19 act: 0.6

What do the screens show for `Clc1ccccc1-c1nn2c(Cn3cnc4ccccc43)nnc2s1`?
PostGolgi ctrl: 15.4; CYP2C19 inh: 57.6*; CYP2C9 inh: 25.1; PostGolgi yeast: -6.0; CYP2C9 act: 0.7; CYP2C19 act: 0.4

Results for CCSc1nnc(NC(=O)c2ccc(C)o2)s1 ?
PostGolgi ctrl: 8.9; CYP2C19 inh: 2.8; CYP2C9 inh: 12.5; PostGolgi yeast: 1.4; CYP2C9 act: 0.9; CYP2C19 act: 1

How did COC(=O)c1ccccc1OCC(=O)N1CCN(c2ccc(OC)cc2)CC1 do in these assays?
PostGolgi ctrl: -2.6; CYP2C19 inh: 19.3; CYP2C9 inh: 12.3; PostGolgi yeast: 1.3; CYP2C9 act: 0.9; CYP2C19 act: 0.8

What do the screens show for `COc1ccc(S(=O)(=O)Nc2ccccc2)cc1OC`?
PostGolgi ctrl: 12.7; CYP2C19 inh: 90.5*; CYP2C9 inh: -7.3; PostGolgi yeast: -2.9; CYP2C9 act: 1.1; CYP2C19 act: 0.1

What do the screens show for `COc1ccc(CNC(=O)c2ccc(NS(=O)(=O)c3c(C)noc3C)cc2)cc1`?
PostGolgi ctrl: 31.1*; CYP2C19 inh: -2.7; CYP2C9 inh: 58.2*; PostGolgi yeast: 5.7; CYP2C9 act: 0.4; CYP2C19 act: 1

Results for Cc1ccc(-c2nc(C3CCN(S(C)(=O)=O)CC3)no2)cc1 ?
PostGolgi ctrl: 21.5; CYP2C19 inh: -6.5; CYP2C9 inh: -8.2; PostGolgi yeast: -3.9; CYP2C9 act: 1.1; CYP2C19 act: 1.1

How did CN(C)S(=O)(=O)c1cc(S(=O)(=O)N(C)C)c(Cl)cc1N do in these assays?
PostGolgi ctrl: -1.4; CYP2C19 inh: 33.4; CYP2C9 inh: 17.2; PostGolgi yeast: 4.3; CYP2C9 act: 0.8; CYP2C19 act: 0.7

What do the screens show for `Cc1cc(NC(=O)Cn2nnc3sc4c(c3c2=O)CCC(C(C)(C)C)C4)no1` (stereo not given)?
PostGolgi ctrl: 31.1*; CYP2C19 inh: 32.4; CYP2C9 inh: 56.6*; PostGolgi yeast: 3.1; CYP2C9 act: 0.4; CYP2C19 act: 0.7

How did O=S(=O)(c1cccc2cccnc12)n1cnc2ccccc21 do in these assays?
PostGolgi ctrl: 18.3; CYP2C19 inh: 9.7; CYP2C9 inh: -63.7; PostGolgi yeast: 8.4; CYP2C9 act: 1.6; CYP2C19 act: 0.9

Results for c1ccc(CSc2nnc(-c3ccco3)n2Cc2ccco2)cc1 ?
PostGolgi ctrl: 22.6; CYP2C19 inh: 77.8*; CYP2C9 inh: 21.5; PostGolgi yeast: 21.2; CYP2C9 act: 0.8; CYP2C19 act: 0.2

Compound activity deposited in PubChem BioAssay by several laboratories.
